The nature of test [1]: Quantitative highthroughput screen to assess conditional lethalithy of NOMO1 cells grown in RPMI1640 with untreated serum (RPMI+s) (AID 1963876).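 For viability: 100% = DMSO wells and 0% = empty wells without cells.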 Note: nearly all actives have a fitted effect of over 35% in size. A digest of the protocol:
(§1)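 Each medium arm—HPLM with 10% dialyzed FBS, or RPMI1640 with 5 mM glucose and 10% untreated or dialyzed FBS—was screened against an 11-point, 3-fold compound titration for 48 h at 37 °C, with CellTiter-Glo luminescence as endpoint.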

A short description of test [2]: Quantitative highthroughput screen to assess conditional lethalithy of NOMO1 cells grown in RPMI1640 with dialyzed fetal bovine serum (RPMI+ds) (AID 1963877).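 For viability: series mostly up to about 46 µM; 100% = DMSO control wells and 0% = empty wells.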 Note: nearly all actives have a fitted effect of over 30% in size. A digest of the protocol: as §1
The nature of test [3]: Quantitative highthroughput screen to assess conditional lethalithy of NOMO1 cells grown in Human Plasma-Like Medium with dialyzed fetal bovine serum (HPLM+ds) (AID 1963878).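 For viability: 100% = DMSO wells and 0% = empty wells on each plate.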 Note: nearly all actives have a fitted effect of over 35% in size. The method, boiled down:
as §1

Test [4] is described as follows: Quantitative highthroughput screen to assess conditional lethalithy of P12 Ichikawa cells grown in RPMI1640 with dialyzed fetal bovine serum (RPMI+ds) (AID 1963880).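 For viability: 100% = DMSO wells and 0% = empty wells on each plate.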 Note: nearly all actives have a fitted effect of over 35% in size. As to conditions: Potency: P12-Ichikawa viability. A digest of the protocol: as §1
The nature of test [5]: Quantitative highthroughput screen to assess conditional lethalithy of P12 Ichikawa cells grown in RPMI1640 with untreated serum (RPMI+s) (AID 1963881).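 For viability: series mostly up to about 46 µM; 100% = DMSO wells and 0% = empty wells without cells.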 Note: nearly all actives have a fitted effect of over 35% in size. As to conditions: Potency: viability. A digest of the protocol: as §1
Test [6] in a line: Quantitative highthroughput screen to assess conditional lethalithy of SEM cells grown in Human Plasma-Like Medium with dialyzed fetal bovine serum (HPLM+ds) (AID 1963882). For viability: series mostly up to about 46 µM. Note: nearly all actives have a fitted effect of over 35% in size. A digest of the protocol: as §1
Test [7] in a line: Quantitative highthroughput screen to assess conditional lethalithy of SEM cells grown in RPMI1640 with unreated serum (RPMI+s) (AID 1963883).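 For viability: 100% = DMSO wells and 0% = empty wells without cells.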 Note: nearly all actives have a fitted effect of over 35% in size. The method, boiled down: as §1
Test [8] is described as follows: Quantitative highthroughput screen to assess conditional lethalithy of P12 Ichikawa cells grown in Human Plasma-Like Medium with dialyzed fetal bovine serum (HPLM+ds) (AID 1963879). For viability: series mostly up to about 46 µM. Note: nearly all actives have a fitted effect of over 35% in size. As to conditions: Potency: viability. The method, boiled down:
as §1

A short description of test [9]: Quantitative highthroughput screen to assess conditional lethalithy of SEM cells grown in RPMI1640 with dialyzed fetal bovine serum (RPMI+ds) (AID 1963884).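 For viability: series mostly up to about 46 µM; 100% = DMSO control wells and 0% = empty wells without cells.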 Note: nearly all actives have a fitted effect of over 35% in size. A digest of the protocol:
as §1

Test [10] in a line: Cellular viability qHTS for adrenocortical cancer (ACC) cell line SW-13 (AID 1963989).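 For activity (max response): cells grown in serum-free medium with ITS supplement; % is set by controls: 0 for no effect and ±100 for the full control effect.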 Note: nearly all actives have a fitted effect of over 65% in size. As to conditions: SW-13 ACC cells viability, CellTiter-Glo, 48 h; activity (max response): stronger effect = lower value. A digest of the protocol:
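Luminescent ATP read-out (CellTiter-Glo, 20 min at room temperature) measured metabolically competent SW-13 cells after 48 h compound treatment. Final concentrations spanned up to 46 uM; bortezomib served as positive control.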

A short description of test [11]: Cellular viability qHTS for adrenocortical cancer (ACC) cell line NCI-H295R (AID 1963990). Note: nearly all actives have a fitted effect of over 60% in size. The method, boiled down:
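IC50 and maximal efficacy derive from four-parameter logistic modelling of titration curves, with reads scaled between DMSO-only wells (0%) and doxorubicin hydrochloride (100% inhibition). Compounds spanned up to 46 uM over 48 h.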

Results filed as inconclusive are left out. The source holds several records for some structures; these can differ, active in one and inactive in another. A number with no mark means an inactive call. Active and inactive are the calls of the source. Calls come from the whole dose curve; as a rule, active = well fitted curve in the direction sought with a large enough effect; inconclusive = small, poorly fitted or top-dose-only effect, or another doubt; inactive = no such curve, though single readings can be large; an effect the other way counts as inactive or inconclusive.
Potency is the fitted concentration of half-maximal effect.

As to `CN[C@@H]1C[C@H]2O[C@@](C)([C@H]1OC)n1c3ccccc3c3c4c(c5c6ccccc6n2c5c31)C(=O)N[C@H]4O`, the Potency in [1] is 833 nM (active); in [2], 1050 nM (active); in test [3], 590 nM (active); in test [4], 590 nM (active); in [5], 418 nM (active); in test [6], 332 nM (active). Moreover, in test [7], the Potency was 332 nM (active).
As to `CCN(CC)CCOc1ccc(C(=C(Cl)c2ccccc2)c2ccccc2)cc1`, the Potency result in test [1], in [2], in test [3], in test [8], in test [6] and in test [7] was “inactive” each time. Further, in test [9], the Potency result was “inactive”.
`Cc1ccc(-c2cc(C(F)(F)F)nn2-c2ccc(S(N)(=O)=O)cc2)cc1`: the Potency entry in test [1], in [2], in [3], in test [4], in test [5] and in [6] was “inactive” each time. Further, the Potency entry in test [7], in [9] and in [11] was “inactive” in each case. In test [10], the Potency is 23100 nM (active). Besides, the activity (max response) in test [10] was -6.62%.
Turning to `OCC(O)C(O)C(O)CO` (stereo not drawn), the Potency entry in test [1], in [2], in [3], in test [4] and in [5] was “inactive” each time.
Take `CC(=O)[C@]1(O)Cc2c(O)c3c(c(O)c2[C@@H](O[C@H]2C[C@H](N)[C@@H](O)[C@H](C)O2)C1)C(=O)c1ccccc1C3=O`: the Potency is 2960 nM (active) in [1]; 3720 nM (active) in test [2]; 2960 nM (active) in [3]; 1480 nM (active) in [4]; 1480 nM (active) in [5]; 1050 nM (active) in test [6]. In addition, the Potency in [7] was 833 nM (active); in [9] it was 1050 nM (active).
Consider `CC(C)(C)c1cnc(CSc2cnc(NC(=O)C3CCNCC3)s2)o1`, for which the Potency was 1050 nM (active) in [1]; 935 nM (active) in test [2]; 590 nM (active) in test [3]; 1320 nM (active) in [4]; 1180 nM (active) in [5]; 662 nM (active) in test [6]. The Potency in test [7] was 935 nM (active); in test [9], 833 nM (active); in [10], 631 nM (active); in [11], 7940 nM (active).
Turning to `COc1ccc(C=Cc2cc(OC)c(OC)c(OC)c2)cc1O`, the Potency result in [1], in [2], in test [3], in test [8], in test [7] and in test [9] was “inactive” each time.
`CCOc1cc(C=C2C(=O)N(c3ccccc3)N=C2C)cc(Cl)c1OCC(=O)OC`: the Potency entry in test [1], in test [2], in test [3], in test [4] and in [5] was “inactive” throughout.
Consider `CC(=O)OCC(=O)[C@@]1(O)CC[C@H]2[C@@H]3CCC4=CC(=O)C=C[C@]4(C)[C@@H]3[C@@H](O)C[C@@]21C`, for which the Potency result in [1], in test [2], in test [3], in test [5], in [7] and in [9] was “inactive” in each case.
For the compound `CN(N=O)C(=O)N[C@H]1C(O)OC(CO)[C@@H](O)[C@H]1O` (stereo partly drawn), the Potency entry in [1], in test [2], in [3], in test [4] and in test [5] was “inactive” in each case.
Turning to `Cn1cc(-c2ccc3nnc(C(F)(F)c4ccc5ncccc5c4)n3n2)cn1`, the Potency result in [1], in test [2], in test [3], in test [4], in test [5] and in test [6] was “inactive” in each case. Besides, the Potency result in test [7], in test [9] and in test [11] was “inactive” throughout. For the same compound, the activity (max response) in test [10] is 3.57%.
Turning to `CC[C@H]1OC(=O)[C@H](C)[C@@H](O[C@H]2C[C@@](C)(OC)[C@@H](O)[C@H](C)O2)[C@H](C)[C@@H](O[C@@H]2O[C@H](C)C[C@H](N(C)C)[C@@H]2O)[C@](C)(OC)C[C@@H](C)C(=O)[C@H](C)[C@@H](O)[C@]1(C)O`, the Potency result in [1], in [2], in test [3], in test [4], in [5] and in [6] was “inactive” each time. The Potency entry in [9] is “inactive”.
Consider `COc1cc(OC)cc(-c2ccc3ncc4ccc(=O)n(-c5ccc(N6CCNCC6)c(C(F)(F)F)c5)c4c3c2)c1`, for which the Potency entry in test [1] is “inactive”. The Potency was 8330 nM (active) in test [2]; 14800 nM (active) in test [3]; 10500 nM (active) in test [8]; 14800 nM (active) in [6]; 16600 nM (active) in [7].
Turning to `C=CC1=C(C(=O)O)N2C(=O)[C@@H](NC(=O)C(=NO)c3csc(N)n3)[C@H]2SC1`, the Potency result in test [1], in [2], in [3], in test [4], in test [5] and in test [6] was “inactive” in each case. In addition, the Potency entry in test [7] and in test [9] was “inactive” throughout.
On to `C[C@H]1[C@H](O)O[C@@H]2O[C@@]3(C)CC[C@@H]4[C@H](C)CC[C@@H]1[C@@]24OO3`, for which the Potency is 1870 nM (active) in [1]; 2090 nM (active) in [2]; 2090 nM (active) in test [3]; 2960 nM (active) in test [5]; 4180 nM (active) in test [6]; 4690 nM (active) in test [7]. The Potency in test [9] was 3320 nM (active).
For the compound `Cc1nc(NC(=O)N2CCC[C@@H]2C(N)=O)sc1-c1ccnc(C(C)(C)C(F)(F)F)c1`, the Potency in test [1] is 2960 nM (active); in test [2], 2640 nM (active); in test [3] it was 2640 nM (active); in test [5], 3320 nM (active); in test [6] it was 1480 nM (active); in test [9], 2960 nM (active).
Turning to `NC[C@H]1O[C@H](O[C@H]2[C@@H](O)[C@@H](O[C@H]3O[C@H](CO)[C@@H](O)[C@H](N)[C@@H]3O)[C@H](N)C[C@@H]2N)[C@H](N)C[C@H]1O`, the Potency entry in test [1], in test [2], in test [3], in [8], in test [6] and in test [7] was “inactive” each time.
`COc1ccnc2[nH]cc(C(=O)C(=O)N3CCN(C(=O)c4ccccc4)C[C@@H]3C)c12`: the Potency result in test [1], in [2], in test [3], in [4], in test [5] and in [6] was “inactive” throughout. Further, the Potency entry in test [7] and in test [9] was “inactive” in each case.

The record behind these values is PubChem BioAssay (NCATS).
